We go through 40 compounds from PubChem BioAssay.

Structures are written as SMILES. A number with no mark means an inactive call. Activity calls are given as the source filed them. Cut-off read from the data, not from the text of the source, unless noted: active = inhibition above about 44%; inactive = the rest.

Sequence of Steroidogenic factor 1 (Homo sapiens) (Q13285 whole entry, looked up): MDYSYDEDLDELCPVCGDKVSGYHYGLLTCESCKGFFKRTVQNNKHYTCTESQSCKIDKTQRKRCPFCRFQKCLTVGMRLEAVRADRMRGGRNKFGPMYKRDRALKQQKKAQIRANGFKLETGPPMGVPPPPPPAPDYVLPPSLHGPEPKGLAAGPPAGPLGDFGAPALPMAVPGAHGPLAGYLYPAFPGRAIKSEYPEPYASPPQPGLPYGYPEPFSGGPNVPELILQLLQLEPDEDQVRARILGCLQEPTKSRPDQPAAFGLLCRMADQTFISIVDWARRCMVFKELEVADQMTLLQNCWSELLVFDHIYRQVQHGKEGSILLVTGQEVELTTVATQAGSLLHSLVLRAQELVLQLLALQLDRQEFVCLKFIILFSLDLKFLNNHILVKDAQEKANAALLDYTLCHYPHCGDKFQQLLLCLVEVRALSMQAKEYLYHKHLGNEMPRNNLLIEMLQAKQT

One assay addresses Steroidogenic factor 1 (Homo sapiens) (UniProt Q13285). Put plainly: inverse agonism at SF1 nuclear receptor – cell-based, luminescence, high throughput, counter-screen for LRH-1 inverse agonist project (AID 651614).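 Note: cells cotransfected with StAR promoter reporter and SF1 expression vector; 0% = vehicle on cells with receptor and 100% = vehicle on cells lacking receptor.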 The following applies: cell-based SF1 luciferase reporter, at 3.6 µM, stronger effect = higher value.
For the compound `Cc1cc(C)c(C#N)c(Sc2nc(C)c([N+](=O)[O-])c(C)c2C#N)n1`, the inhibition was 9.59%.
Still for that read-out and setting: next, `O=C1C=CC2(C=C1)O[C@H](Cc1ccccc1)[C@@H](Cc1ccccc1)O2`: 73.2% (active); `O=C(CCCc1ccccc1)c1ccc2c(c1)OCCO2`: 55.9% (active).
Still for that read-out and setting: next, `O=C(Nc1ccc(Cl)cc1)/C(=C/c1cccc(O)c1)c1nc2ccccc2s1`: 78.1% (active).
Regarding `C=CC(=O)N1C/C(=C/c2ccccc2)C(=O)/C(=C\c2ccccc2)C1`, the inhibition is 77.5% (active).
Still for that read-out and setting: as for `CC1CCC/C=C/C(=O)c2c(O)cc(O)cc2CC(=O)O1` (stereo not given), the figure is 12.9%; as for `CCOc1ccc(-c2cc(CCCC(=O)Nc3cccc(OC)c3)no2)cc1`, 48.5% (active); as for `C#CCN(C[C@@H]1[C@@H](OC(=O)Nc2cccs2)[C@@H](OC(=O)Nc2cccs2)Cn2c(=O)ccc(=O)n21)S(=O)(=O)c1ccc(C)cc1`, 54.8% (active).
In the case of `Cc1cc(C)n2c(Nc3ccc4c(c3)OCCO4)c(-c3cc4ccccc4o3)nc2n1`, the inhibition is -6.96%.
On the same count and under the same terms, as for `O=C(CCl)Nc1cc2[nH]c(=O)[nH]c2cc1Br`, the figure is 79.1% (active).
For `COc1cccc(C2=CC(=O)CC(C)(C)C2)n1`, the inhibition was 58.1% (active).
In the case of `COc1ccc(OC)c(N(CCN2C(=O)c3ccccc3C2=O)C(=O)CCl)c1`, the inhibition is 54% (active).
With `O=C1/C(=C\c2ccccc2)CN(C(=O)CCN2CCCCC2)C/C1=C/c1ccccc1`, the inhibition is 84.8% (active).
Regarding `N#CC(=C1C=CC(=NO)C(Cl)=C1)c1ccccc1`, the inhibition is 61.3% (active).
On the same count and under the same terms, as for `CCC(C(=O)NCc1ccccc1)n1c(CSCCOc2ccccc2)nc2ccccc21` (stereo not given), the figure is 25.1%; as for `COc1ccc(/C=C/c2nc3ccccc3c(=O)o2)cc1`, 37.2%.
Same read-out and setting: as for `Cc1nnsc1C(=O)NC1CCCc2c1cnn2-c1ccc(C(C)(C)C)cc1` (stereo not given), the figure is 63.2% (active).
Still for that read-out and setting: next, `Cc1scc(C(=O)N/N=C/c2ccc([N+](=O)[O-])o2)c1C`: 73.5% (active); `O=C(CCl)N1CCN(S(=O)(=O)Cc2ccccc2)CC1`: 47.5% (active); `Cc1ccc(C(=O)Sc2cccccc2=O)cc1`: 98.6% (active).
On to `COc1ccc(CCNc2ncnc3sc(C)cc23)cc1OC`, for which the inhibition was 57.7% (active).
On the same count and under the same terms, as for `CC(=O)c1c(C)[nH]c(C(=O)COc2cc(C)ccc2C(C)C)c1C`, the figure is 71% (active); as for `COc1ccc(-c2noc(CCCC(=O)NC3CCCC3)n2)cc1`, 60.5% (active); as for `CC1C/C(=C/c2ccncc2)C(=O)/C(=C/c2ccncc2)C1` (stereo not given), 84.2% (active).
On the same count and under the same terms, as for `C=CC(=O)N1C/C(=C/c2ccc(Cl)cc2)C(=O)/C(=C\c2ccc(Cl)cc2)C1`, the figure is 87.8% (active); as for `CCN(Cc1ccc(OC)c(F)c1)C(=O)CCl`, 73.3% (active).
Same read-out and setting: as for `O=C(CSc1ncccc1C(=O)O)Nc1ccc2c(c1)OCCO2`, the figure is 16.6%; as for `O=C(NCCOc1cccnc1)c1ccc(OC2CCN(Cc3ccccn3)CC2)cc1`, 97.6% (active).
Take `Brc1ccc2ncnc(NCc3ccccc3)c2c1`: the inhibition was 59.9% (active).
On the same count and under the same terms, as for `CN(C)CCC(=O)N1C/C(=C/c2ccccc2)C(=O)/C(=C\c2ccccc2)C1`, the figure is 86.6% (active); as for `CC(=O)NC(c1cccc([N+](=O)[O-])c1)c1ccc2cccnc2c1O` (stereo not given), 91.2% (active).
Still for that read-out and setting: next, `COc1ccc(-c2cc(-c3nc4ccccn4c3NCc3ccccc3)ccc2OC)cc1`: 97.3% (active).
The same measure, in the same setting: next, `COc1ccc(C)cc1NS(=O)(=O)c1ccc(-c2cnc(C3CC3)o2)cc1`: 58% (active); `Cn1cnc([N+](=O)[O-])c1Oc1ccc2ccccc2c1`: 54.8% (active); `CC(C)(C)c1ccc(Oc2ccc(NC(=O)C3CC=CCC3C(=O)O)cc2)cc1` (stereo not given): 0.96%.
Take `COc1ccc(NC(=O)/C(Cl)=C(/Cl)S(=O)Cc2ccccc2)cn1` (stereo not given): the inhibition was 78.2% (active).
Still for that read-out and setting: next, `O=C(NCCc1c[nH]c2ccccc12)c1ccc([N+](=O)[O-])o1`: 59.7% (active); `CCCCCc1c(CC)ncn1CCc1ccccc1OC`: 25.2%.
In the case of `CC(C)(C)C(=O)Nc1cc2nn(-c3ccccc3)nc2cc1Cl`, the inhibition is 43.6% (active).
The same measure, in the same setting: as for `Cc1ccc(NC(=O)C2=C(c3ccccc3)S(=O)(=O)CCS2(=O)=O)cc1`, the figure is 30.3%.

System in the next assay: not listed separately
Put plainly: compounds suppressing VP16-driven luciferase signal – cell-based, luminescence, high throughput, counter-screen for LRH-1 inverse agonist project (AID 651615; in the data active = inhibition above about 33%). Conditions: Gal4-VP16 luciferase reporter cells, at 3.6 µM, stronger effect = higher value.
In the case of `Cc1cc(C)c(C#N)c(Sc2nc(C)c([N+](=O)[O-])c(C)c2C#N)n1`, the inhibition is 20.6%.
On to `O=C1C=CC2(C=C1)O[C@H](Cc1ccccc1)[C@@H](Cc1ccccc1)O2`, for which the inhibition was 72.5% (active).
Still for that read-out and setting: next, `O=C(CCCc1ccccc1)c1ccc2c(c1)OCCO2`: 26.2%; `O=C(Nc1ccc(Cl)cc1)/C(=C/c1cccc(O)c1)c1nc2ccccc2s1`: 71.2% (active).
The same measure, in the same setting: as for `C=CC(=O)N1C/C(=C/c2ccccc2)C(=O)/C(=C\c2ccccc2)C1`, the figure is 62.2% (active); as for `CC1CCC/C=C/C(=O)c2c(O)cc(O)cc2CC(=O)O1` (stereo not given), 29.1%; as for `CCOc1ccc(-c2cc(CCCC(=O)Nc3cccc(OC)c3)no2)cc1`, 6.33%.
On the same count and under the same terms, next, `C#CCN(C[C@@H]1[C@@H](OC(=O)Nc2cccs2)[C@@H](OC(=O)Nc2cccs2)Cn2c(=O)ccc(=O)n21)S(=O)(=O)c1ccc(C)cc1`: 36.8% (active); `Cc1cc(C)n2c(Nc3ccc4c(c3)OCCO4)c(-c3cc4ccccc4o3)nc2n1`: 0.38%; `O=C(CCl)Nc1cc2[nH]c(=O)[nH]c2cc1Br`: 2.89%.
Consider `COc1cccc(C2=CC(=O)CC(C)(C)C2)n1`, for which the inhibition is 45.9% (active).
For `COc1ccc(OC)c(N(CCN2C(=O)c3ccccc3C2=O)C(=O)CCl)c1`, the inhibition was 16.1%.
The same measure, in the same setting: as for `O=C1/C(=C\c2ccccc2)CN(C(=O)CCN2CCCCC2)C/C1=C/c1ccccc1`, the figure is 73.7% (active).
As for `N#CC(=C1C=CC(=NO)C(Cl)=C1)c1ccccc1`, the inhibition was 22.2%.
Still for that read-out and setting: as for `CCC(C(=O)NCc1ccccc1)n1c(CSCCOc2ccccc2)nc2ccccc21` (stereo not given), the figure is 29%; as for `COc1ccc(/C=C/c2nc3ccccc3c(=O)o2)cc1`, -63%; as for `Cc1nnsc1C(=O)NC1CCCc2c1cnn2-c1ccc(C(C)(C)C)cc1` (stereo not given), 50.6% (active).
The same measure, in the same setting: next, `Cc1scc(C(=O)N/N=C/c2ccc([N+](=O)[O-])o2)c1C`: 25.1%.
The same measure, in the same setting: next, `O=C(CCl)N1CCN(S(=O)(=O)Cc2ccccc2)CC1`: 15.9%; `Cc1ccc(C(=O)Sc2cccccc2=O)cc1`: 96.8% (active).
`COc1ccc(CCNc2ncnc3sc(C)cc23)cc1OC`: the inhibition is 57.9% (active).
With `CC(=O)c1c(C)[nH]c(C(=O)COc2cc(C)ccc2C(C)C)c1C`, the inhibition is 50.3% (active).
Turning to `COc1ccc(-c2noc(CCCC(=O)NC3CCCC3)n2)cc1`, the inhibition is 34.5% (active).
With `CC1C/C(=C/c2ccncc2)C(=O)/C(=C/c2ccncc2)C1` (stereo not given), the inhibition is 72.9% (active).
Same read-out and setting: next, `C=CC(=O)N1C/C(=C/c2ccc(Cl)cc2)C(=O)/C(=C\c2ccc(Cl)cc2)C1`: 65.8% (active); `CCN(Cc1ccc(OC)c(F)c1)C(=O)CCl`: 21.3%; `O=C(CSc1ncccc1C(=O)O)Nc1ccc2c(c1)OCCO2`: 0.17%.
The same measure, in the same setting: next, `O=C(NCCOc1cccnc1)c1ccc(OC2CCN(Cc3ccccn3)CC2)cc1`: 87.7% (active); `Brc1ccc2ncnc(NCc3ccccc3)c2c1`: 80.8% (active).
On to `CN(C)CCC(=O)N1C/C(=C/c2ccccc2)C(=O)/C(=C\c2ccccc2)C1`, for which the inhibition is 77.2% (active).
Turning to `CC(=O)NC(c1cccc([N+](=O)[O-])c1)c1ccc2cccnc2c1O` (stereo not given), the inhibition is 83.9% (active).
The same measure, in the same setting: as for `COc1ccc(-c2cc(-c3nc4ccccn4c3NCc3ccccc3)ccc2OC)cc1`, the figure is 98.7% (active); as for `COc1ccc(C)cc1NS(=O)(=O)c1ccc(-c2cnc(C3CC3)o2)cc1`, 54.5% (active).
Same read-out and setting: as for `Cn1cnc([N+](=O)[O-])c1Oc1ccc2ccccc2c1`, the figure is 10.8%.
Turning to `CC(C)(C)c1ccc(Oc2ccc(NC(=O)C3CC=CCC3C(=O)O)cc2)cc1` (stereo not given), the inhibition was 5.54%.
Take `COc1ccc(NC(=O)/C(Cl)=C(/Cl)S(=O)Cc2ccccc2)cn1` (stereo not given): the inhibition was 94.5% (active).
As to `O=C(NCCc1c[nH]c2ccccc12)c1ccc([N+](=O)[O-])o1`, the inhibition was 21.7%.
Same read-out and setting: as for `CCCCCc1c(CC)ncn1CCc1ccccc1OC`, the figure is 31.8% (active); as for `CC(C)(C)C(=O)Nc1cc2nn(-c3ccccc3)nc2cc1Cl`, 50.1% (active).
For the compound `Cc1ccc(NC(=O)C2=C(c3ccccc3)S(=O)(=O)CCS2(=O)=O)cc1`, the inhibition is 48.5% (active).
